The record followed here is PubChem BioAssay (NCI).

Assay in all cases: NCI-60 one-dose screen, 48 h (100 = growth as untreated, 0 = no growth, -100 = all killed)
Settings in all cases: 10 µM unless noted

Experiment [1] concerns T-47D breast.
Experiment [2] concerns BT-549 breast.
The test system of experiment [3] is MDA-MB-435 melanoma.
The subject of experiment [4] is SW-620 colon.
The subject of experiment [5] is MCF7 breast.
Experiment [6] has as its system HCT-116 colon.
For experiment [7], the system named is HCC-2998 colon.
Experiment [8] relates to KM12 colon.

The panel holds about 83,000 compounds, 20% with a hit somewhere; the sample as a whole holds those more often.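 For each line, cells grew in 96-well plates with the test compound present at a single concentration for 48 hours.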 A number with no mark means an inactive call. Activity calls are given as the source filed them. How the source made its calls: active means growth percent below 10; inactive means the rest.

As to `COC1CC(N)C2OC(c3ccccc3)OCC2O1` (centres undefined), the growth in experiment [1] was 107%; in experiment [2] it was 106%; in experiment [3] it was 102%; in experiment [4], 99.6%; in experiment [5], 92.7%; in experiment [6], 102%. The growth in experiment [7] is 102%; in experiment [8], 103%.

For `CSCCC1NC(=O)C(C(C)=Nc2ccccc2)=C1O` (centres undefined), the growth was 103% in experiment [1]; 105% in experiment [2]; 95.4% in experiment [3]; 104% in experiment [4]; 91.3% in experiment [5]; 107% in experiment [6]. In addition, the growth in experiment [7] was 113%; in experiment [8], 79.3%.

As to `COc1cc2c(cc1OCCCOc1cc3c(cc1OC)C(=O)N1CCC[C@H]1C=N3)C=CC(C)(C)O2`, the growth was 62.6% in experiment [1]; -0.137% (active) in experiment [2]; 101% in experiment [3]; 18.1% in experiment [4]; 39.3% in experiment [5]; 61% in experiment [6]. Further, the growth was 100% in experiment [7] and 109% in experiment [8].

Regarding `CCN(CC)CCCNc1cccc2c(C)cc(OC)nc12`, the growth is 98.7% in experiment [1]; 87.4% in experiment [2]; 115% in experiment [3]; 102% in experiment [4]; 84.8% in experiment [5]; 95.1% in experiment [6]. Moreover, the growth was 90.2% in experiment [7] and 100% in experiment [8].

Take `COc1ccc(Nc2ncccc2C(=O)NCc2cn(Cc3cc(OC)cc(OC)c3)nn2)cc1`: the growth in experiment [1] is 93.6%; in experiment [2], 98.4%; in experiment [3] it was 106%; in experiment [4], 105%; in experiment [5], 104%; in experiment [6] it was 94.8%. Moreover, the growth in experiment [7] is 103%; in experiment [8], 102%.

Consider `COc1ccc([C@@H]2[C@@H](Oc3ccccc3)C(=O)N2c2cc(OC)c(OC)c(OC)c2)cc1F`, for which the growth in experiment [1] is 87.4%; in experiment [2], 1.45% (active); in experiment [3] it was -27.5% (active); in experiment [4] it was 26.2%; in experiment [5], 14.1%; in experiment [6] it was 2.37% (active). Moreover, the growth in experiment [7] is 12.9%; in experiment [8], 11.7%.

For `CC1CCN(Cc2ccc(NC(=O)c3cc4ccc5cccnc5c4[nH]3)cc2)CC1`, the growth was 38.4% in experiment [1]; 42.8% in experiment [2]; -67.6% (active) in experiment [3]; 28.1% in experiment [4]; 27.2% in experiment [5]; 13.6% in experiment [6]. Further, the growth in experiment [7] was 17.5%; in experiment [8], 15.1%.

`Cc1n(Cc2ccc3ccccc3n2)cc[n+]1Cc1ccc2ccccc2c1`: the growth in experiment [1] is 0.908% (active); in experiment [2], -0.0129% (active); in experiment [3], 0.529% (active); in experiment [4] it was 20.6%; in experiment [5], 4.65% (active); in experiment [6], 4.92% (active). Moreover, the growth in experiment [7] was 19.8%; in experiment [8], 5.21% (active).

For the compound `O=C(/C=C/c1cccc([N+](=O)[O-])c1)c1ccc(Nc2nc(N3CCCCC3)nc(N3CCCCC3)n2)cc1`, the growth in experiment [1] was 78.6%; in experiment [2], 91.8%; in experiment [3], -11.7% (active); in experiment [4] it was 94.2%; in experiment [5], 19.4%; in experiment [6], -34.5% (active). In addition, the growth in experiment [7] was 81.8%; in experiment [8], 85.5%.

Turning to `COc1cccc(/C=N/N=C(N)N)c1`, the growth is 97.5% in experiment [1]; 114% in experiment [2]; 114% in experiment [3]; 98% in experiment [4]; 100% in experiment [5]; 99.9% in experiment [6]. Further, the values for the growth in experiment [7] and in experiment [8] were 107% and 96.4%, respectively.

In the case of `COc1cc(CN2CCO[C@H](COc3cccc(F)c3)C2)ccc1Cl`, the growth was 28.2% in experiment [1]; 50.2% in experiment [2]; 29.2% in experiment [3]; 47.4% in experiment [4]; 26.7% in experiment [5]; 27.1% in experiment [6]. Further, the growth in experiment [7] was 49.3%; in experiment [8], 69%.

As to `O=C(NO)c1ccc(NCc2csc3ccccc23)cc1`, the growth in experiment [1] was 41.5%; in experiment [2], 77.6%; in experiment [3] it was 82.4%; in experiment [4], 61.5%; in experiment [5], 83%; in experiment [6] it was 34.4%. The results for the growth in experiment [7] and in experiment [8] were 73.5% and 66.9%, respectively.

Consider `COc1ccccc1/C=N\NC(=S)Nc1ccc(F)cc1`, for which the growth is 72.5% in experiment [1]; 73.3% in experiment [2]; 1.12% (active) in experiment [3]; 37.5% in experiment [4]; 60.5% in experiment [5]; 68.7% in experiment [6]. In addition, the growth in experiment [7] is 66.5%; in experiment [8], 51.4%.

Turning to `CCC1CCc2nc3sc(C(=O)Nc4cccc(F)c4)c(N)c3cc2C1` (centres undefined), the growth is 89.9% in experiment [1]; 88.1% in experiment [2]; -12.6% (active) in experiment [3]; 40.6% in experiment [4]; 12.6% in experiment [5]; 60% in experiment [6]. Further, the growth in experiment [7] was 91.6%; in experiment [8], 41.3%.

With `CCCNC(=S)N/N=C(\C)c1ccccn1`, the growth in experiment [1] was 37.2%; in experiment [2], 32.4%; in experiment [3] it was 49%; in experiment [4], 33.4%; in experiment [5] it was 6.77% (active); in experiment [6] it was 4.71% (active). The growth is 44.2% in experiment [7] and 32% in experiment [8].

Consider `O=C(NCCNC(=O)c1cc(S(=O)(=O)NCCc2ccccc2)c(O)c(O)c1O)c1cc(S(=O)(=O)NCCc2ccccc2)c(O)c(O)c1O`, for which the growth in experiment [1] was 84.1%; in experiment [2], 48.8%; in experiment [3], 35.2%; in experiment [4], 54.7%; in experiment [5], 34.9%; in experiment [6], 33.5%. The growth in experiment [7] is 38.6%; in experiment [8] it was 34.1%.

In the case of `COc1ccc(/C(=C\c2cc(OC)c(OC)c(OC)c2)C(=O)N2CCNCC2)cc1`, the growth in experiment [1] was 82.8%; in experiment [2], 104%; in experiment [3], 98.2%; in experiment [4], 97.6%; in experiment [5] it was 95.5%; in experiment [6], 94.5%. Further, the growth in experiment [7] is 104%; in experiment [8], 94.2%.

For the compound `C1=C\CCCCN2CC[C@H]3[C@H](CCCC/C=C\CCCN4C[C@@H](CCCCC/1)C[C@@H]3C4)C2`, the growth in experiment [1] was 71.4%; in experiment [2] it was 89.5%; in experiment [3] it was -70.3% (active); in experiment [4], 79.8%; in experiment [5] it was 22.7%; in experiment [6], 43.6%. Moreover, the growth in experiment [7] was 22.1%; in experiment [8], 58.1%.

Consider `Cc1ccc(-c2nc3ccccc3c(=O)n2/N=C/c2cccc3ccccc23)cc1`, for which the growth is 42.6% in experiment [1]; 80.1% in experiment [2]; 69.2% in experiment [3]; 93.9% in experiment [4]; 62.9% in experiment [5]; 71.5% in experiment [6]. For the same compound, the growth in experiment [7] is 80.5%; in experiment [8], 69.1%.

Consider `CC(C)OC(=O)c1ccc([N+](=O)[O-])cc1`, for which the growth in experiment [1] is 108%; in experiment [2], 113%; in experiment [3], 125%; in experiment [4], 109%; in experiment [5], 117%; in experiment [6], 110%. Moreover, the growth in experiment [7] and in experiment [8] was 113% throughout.

Regarding `COCCCNCC(=O)Nc1c(C)cccc1C`, the growth in experiment [1] is 103%; in experiment [2], 104%; in experiment [3], 112%; in experiment [4], 114%; in experiment [5], 114%; in experiment [6] it was 110%. Further, the growth was 122% in experiment [7] and 109% in experiment [8].

For `Cc1nc2ccc(Nc3nc(Cl)nc(N4CCOCC4)n3)cc2n1Cc1ccccc1`, the growth in experiment [1] was 40.6%; in experiment [2], 83.7%; in experiment [3] it was 110%; in experiment [4], 70.4%; in experiment [5], 64.7%; in experiment [6], 81.2%. In addition, the figures for the growth in experiment [7] and in experiment [8] were 0.667% (active) and 95.8%, respectively.

Turning to `O=C(N=Nc1c(Cl)c(O)c2ccccc2c1O)C(=O)Nc1cccc(C(F)(F)F)c1`, the growth is 44.9% in experiment [1]; 69% in experiment [2]; -29.3% (active) in experiment [3]; 63.6% in experiment [4]; -4.71% (active) in experiment [5]; 33.1% in experiment [6]. Further, the results for the growth in experiment [7] and in experiment [8] were 96.2% and 53.6%, respectively.

Regarding `C=CCn1c(SCC(=O)Nc2ccc(/C(C)=N\O)cc2)nnc1-c1cc(-c2ccc(Cl)cc2)nc2ccccc12`, the growth is 7.73% (active) in experiment [1]; 33.5% in experiment [2]; 30.8% in experiment [3]; 41.1% in experiment [4]; 14% in experiment [5]; 19.5% in experiment [6]. The growth in experiment [7] is 21%; in experiment [8] it was 16.5%.

`COc1c(-c2cc(-c3ccc(C)o3)[nH]c(=O)n2)c(O)cc2occc12`: the growth was 45.5% in experiment [1]; 54% in experiment [2]; -38.6% (active) in experiment [3]; 22.3% in experiment [4]; 28.1% in experiment [5]; 42.8% in experiment [6]. The growth in experiment [7] was 92.1%; in experiment [8], 36.1%.

As to `CC(C)(C)c1ccc(Cn2c(-c3nonc3N)nc3ccccc32)cc1`, the growth in experiment [1] is 53.6%; in experiment [2], 90.2%; in experiment [3], 8.66% (active); in experiment [4] it was 51.5%; in experiment [5], 35.5%; in experiment [6], 62.6%. Besides, the figures for the growth in experiment [7] and in experiment [8] were 77.7% and 59.4%, respectively.

As to `Cc1cc(C)c([O-])c(CN(C)CCN(C)Cc2cc(C)cc(C)c2[O-])c1.O=C([O-])c1cccc(C(=O)[O-])n1.[Ti+4]`, the growth in experiment [1] is 28.4%; in experiment [2] it was -0.731% (active); in experiment [3], 6.53% (active); in experiment [4], -19.7% (active); in experiment [5], 17.1%; in experiment [6] it was 4.86% (active). For the same compound, the growth was 5.25% (active) in experiment [7] and 11% in experiment [8].

Take `Brc1ccccc1Cn1c(-c2cncs2)nc2ccccc21`: the growth in experiment [1] is 72.2%; in experiment [2] it was 85.4%; in experiment [3], 110%; in experiment [4], 88.4%; in experiment [5] it was 98.9%; in experiment [6] it was 73.3%. The growth in experiment [7] was 92%; in experiment [8] it was 76.7%.
